APOBEC3A inh – APOBEC3A ssDNA deaminase inhibitors, primary screen, selectivity assay for APOBEC3G inhibitor project, biochemical, FAM/TAMRA oligo cleavage fluorescence; hit rate 0.41% among 330,000; inhibition, % at 20 µM; recombinant A3A, FAM/TAMRA ssDNA deamination fluorescence;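 active = at least 40% inhibition at 20 µM here, with at most 30% in a related deaminase screen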;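 note: plate controls were A3A with DMSO for no effect and wells lacking A3A enzyme for full effect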
PABP polyA inh – PABP poly(A) RNA binding inhibitors, primary screen, biochemical, fluorescence polarization, uHTS. Polyadenylate-binding protein 1 (Homo sapiens), P11940. calls only at 35 µM. hit rate 1% among 290,000. AID 2014, 2009;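 note: calls also rest on retests at 20 µM and on dose response follow-up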
MLLE-PAM2 inh – inhibitors of PABP1 MLLE–PAM2 peptide binding, primary screen, biochemical, fluorescence polarization, FITC-PAM2, GST-MLLE | Polyadenylate-binding protein 1 (Homo sapiens), P11940 | inhibition, % at 20 µM | hit rate 0.36% among 360,000 | AID 588489, 2011; in the data active = inhibition above about 35%, passing the limit was not always enough;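 note: plate controls were DMSO wells with GST-MLLE for no effect and wells lacking GST-MLLE protein for full effect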
A3G deaminase – APOBEC3G DNA deaminase inhibitors, primary screen, biochemical, fluorescence, single-stranded DNA substrate, uHTS; DNA dC->dU-editing enzyme APOBEC-3G (Homo sapiens), Q9HC16; recombinant A3G, ssDNA deamination FAM/TAMRA fluorescence; hit rate 0.28% among 330,000; inhibition, % at 20 µM;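 active = inhibition of at least 40% at 20 µM, with no more than 30% in the related APOBEC3A deaminase screen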;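 note: plate controls were DMSO wells with A3G for no effect and wells lacking A3G enzyme for full effect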
eIF4H inh – human eIF4H binding inhibitors, primary screen, translation initiation inhibitor project, biochemical, uHTS, fluorescence polarization; Eukaryotic translation initiation factor 4H (Homo sapiens), Q15056; inhibition, % at 35 µM; hit rate 0.94% among 290,000; eIF4H fluorescence polarization binding assay;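 note: calls also rest on retests at 20 µM and on dose response follow-up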
PHOSPHO1 inh – PubChem AID 1565. Phosphoethanolamine/phosphocholine phosphatase (Homo sapiens), Q8TCT1. recombinant PHOSPHO1, absorbance phosphatase assay. inhibition, % at 13.3 µM. hit rate 1.1% among 290,000; in the data active = inhibition above about 60%
Target sequence (Q8TCT1 whole entry, looked up): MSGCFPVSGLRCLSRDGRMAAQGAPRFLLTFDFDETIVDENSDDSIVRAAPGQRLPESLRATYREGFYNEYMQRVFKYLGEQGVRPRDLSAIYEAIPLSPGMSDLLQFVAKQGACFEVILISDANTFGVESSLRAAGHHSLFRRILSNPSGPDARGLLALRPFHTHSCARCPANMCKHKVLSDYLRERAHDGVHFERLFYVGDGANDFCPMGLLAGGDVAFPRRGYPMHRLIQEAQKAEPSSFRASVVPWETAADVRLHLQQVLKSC
The depositor's hits bear a star; i = inactive; ? = inconclusive; . = no result given; + = active, no number. The list is not random: actives were taken first. Their share in the collection is about 2.6%. Unless noted, the rule behind the calls is not given here.

SMILES	APOBEC3A inh	PABP polyA inh	MLLE-PAM2 inh	A3G deaminase	eIF4H inh	PHOSPHO1 inh
O=C(CSc1nnc(CNC(=O)c2c(F)cccc2F)o1)NCc1ccco1	8	i	-5	-3	30	48
O=C(Cc1cccs1)Nc1ccc(S(=O)(=O)Nc2ncccn2)cc1	36	+	-32	14	61*	28
Cc1ccc(C(=O)O)cc1NS(=O)(=O)c1ccc2c(c1)oc(=O)n2C	1	+	-2	0	77	28
CCCCCC(=O)Nc1cccc(C2=NOC3(C2)C[C@H](C(N)=O)N(C(=O)CC#N)C3)c1 (some centres undefined)	.	+	.	.	103	18
COc1ccc(C(=O)Nc2ccc(NC(=O)c3ccccc3)cc2)cc1S(=O)(=O)N1CCOCC1	0	i	-4	0	0	17
O=C(CBr)N1CCc2ccccc2C(c2ccccc2)C1 (centres undefined)	-3	i	-126	-9	84*	12
Cc1c(C(=O)/C=C/N(C)C)nnn1-c1ccc(Cl)cc1C#N	-4	i	2	-4	0	-5
Cc1cccc(-n2c(N)cc(=O)nc2SCC(=O)Nc2cc(C)on2)c1	-7	i	40*	-13	-6	-7
Cc1cc(C(=O)OCC(=O)N2CC(C)OC(C)C2)ccc1[N+](=O)[O-] (centres undefined)	4	i	-36	-7	-10	2
CCN(CC)CCCn1c2c(c(SCC(=O)Nc3cccc(C)c3C)nc1=O)CCC2	-4	.	-3	-9	.	.
CCc1c(C)sc(NC(=O)c2ccco2)c1C#N	-4	i	8	-9	6	.
C=CCNc1sc(C(=O)C(C)(C)C)c(N)c1C#N	1	i	-16	-4	6	-24
CCO/C=C1\C(=O)N(CC)c2ccccc21	0	+	16	0	+	-3
NN1C(=O)/C(=C2/Sc3ccccc3N2CCCS(=O)(=O)O)SC1=S	9	i	11	4	8	.
NC(=O)c1sc2nc3c(c(-c4cccs4)c2c1N)CCCC3	.	i	.	.	78	-15
COc1ccc(S(=O)(=O)N2CCN=C2SCc2cccc(F)c2)cc1	2	i	3	0	-10	61*
CCN1CCN(C(c2ccccc2)c2nnnn2Cc2ccc3c(c2)OCO3)CC1 (centres undefined)	-4	i	10	-7	-2	61*
COC(=O)c1cc(NC(=O)c2cc(-c3ccc(Cl)cc3)oc2C(F)(F)F)ccc1N1CCOCC1	-4	i	-17	-2	-18	58
Cn1c(=O)[nH]c(=O)c2c1nc(NC1CCCC1)n2Cc1ccccc1	-3	i	3	-7	9	19
Cc1nc(S(=O)(=O)Nc2ccccc2C(=O)NCC2CC2)cn1C	1	i	2	-2	-7	63*
O=S(=O)(c1cccc(-c2n[nH]c(=S)n2-c2ccccc2Cl)c1)N1CCOCC1	-6	.	-21	24	.	.
O=C(O)CSc1c2ccccc2cc2ccccc12	-2	i	38*	0	-1	25
[O-]/[N+](=C/c1ccc(F)cc1)c1ccc(Cl)cc1	0	i	42*	-4	-4	-7
CC(=O)N(c1ccccc1C)C1CCCC1	-6	i	-7	-5	-5	7
COc1ccc(C(CNC(=O)c2cccc(S(=O)(=O)NCc3ccccc3)c2)N(C)C)cc1 (centres undefined)	-5	i	-2	-5	13	0
SMILES	APOBEC3A inh	PABP polyA inh	MLLE-PAM2 inh	A3G deaminase	eIF4H inh	PHOSPHO1 inh
O=C(O)c1ccc(/C=N/N2CCN(c3ccccc3)CC2)cc1	-2	i	-4	-3	-6	24
Cc1no[n+]([O-])c1COc1cccc(/C=N/Nc2nncn2N)c1	-2	i	-31	-1	-3	-10
COc1cccc2c(=O)c3cccc(N)c3[nH]c12	13	+	7	17	94*	23
O=C1c2ccccc2C(=O)N1c1ccccc1	.	.	-8	.	.	.
COc1ccc2c(c1)Cc1sc(NC(=O)c3ccco3)nc1-2	-3	i	26	0	14	-107
COc1cc(/C=C/C(=O)Nc2ccc(C)cc2)cc(OC)c1OC	0	i	6	-4	2	-8
Brc1ccc(C2Nc3cccc4cccc(c34)N2)cc1	.	.	-5	.	.	.
Cc1ccc(S(=O)(=O)/N=C2/NC(=O)/C(=C\c3ccco3)S2)cc1	19	+	4	10	66*	26
Cc1ccccc1NC(=O)CSc1ccc(-c2ccco2)nn1	1	+	16	2	?	-6
COC(=O)C1C(=O)OC(C)(C)C1C(C)C(=O)c1ccc(C)cc1C (centres undefined)	0	i	-2	-3	-2	60*
CN1C(=O)/C(=C2/C=CC=CN2C)OC1=S	-4	i	40*	-4	-8	28
CC1(C)c2ccccc2N2CCC(=O)NC21/C=C/c1ccco1 (centres undefined)	0	+	-75	0	?	23
CCOC(=O)N1CCN(C(=O)N2CCOCC2)CC1	-4	i	-1	-5	-8	-22
Cc1ccc(C)c(C(=O)CSc2nnnn2C(C)C)c1	-3	i	-15	-2	3	14
CC1CCCN(c2nc3ccccc3nc2C(C#N)S(=O)(=O)c2cccs2)C1 (centres undefined)	-1	i	51*	-1	35	102*
NS(=O)(=O)c1ccc(N/N=C/c2ccc(O)cc2O)c([N+](=O)[O-])c1	5	i	14	0	12	-12
Cc1noc(C)c1COC(=O)c1ccc2c(c1)S(=O)(=O)c1ccccc1C2=O	-1	i	-2	-5	-3	82*
Cc1ccc(OCC(=O)NC(=S)Nc2cccc(NC(=O)c3ccccc3)c2)cc1	-2	i	38*	-2	-6	1
Clc1ccc(/C=N/NC2=Nc3cccc4cccc2c34)cc1	1	i	-31	0	?	-4
S=c1[nH]nc(Cc2cccs2)n1-c1ccccc1Cl	-3	i	-3	17	4	-110
CCOc1ccc(S(=O)(=O)N2CCN(C(=O)c3ccc(-n4cncn4)c([N+](=O)[O-])c3)CC2)cc1	1	.	2	-1	.	.
CCOc1ccc(N2CC(C(=O)NC3=NCCS3)CC2=O)cc1 (centres undefined)	-1	i	-9	-1	-6	5

Screening data deposited in PubChem BioAssay by Sanford-Burnham Center for Chemical Genomics.
